# Laboratory results: PubChem BioAssay (NCI)
# The panel holds about 79,000 compounds, 15% with a hit somewhere; the sample as a whole holds those more often. Unmarked numbers belong to inactive results. Active and inactive are the calls of the source. No stated cut-off is given here; in the data, active means growth inhibition above about 70%; inactive means the rest. Where a SMILES comes first, the peptide text is derived from it. The star is where a group is joined. Cbz = O=C(OCc1ccccc1)*
# What was measured:
# [1] = NCI Yeast Anticancer Drug Screen. Data for the rad50 strain (AID 155);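 further: 0% = growth of vehicle-only cultures of the same strain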; conditions: S. cerevisiae rad50 strain growth inhibition; at 50.0 µM; hits give high values
# In short: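 Vehicle-treated cultures provide the reference for the growth inhibition reported for compound-exposed, repair-deficient yeast.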
# [2] = NCI Yeast Anticancer Drug Screen. Data for the mec2-1 strain (AID 157); conditions: S. cerevisiae mec2-1 strain, at 50.0 µM, hits give high values
# In short: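 Yeast mec2-1 mutant treated with compound. Readout: growth inhibition vs vehicle controls.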
# [3] = NCI Yeast Anticancer Drug Screen. Data for the sgs1 mgt1 strain (AID 161);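 further: 0% = growth of cultures given vehicle only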; conditions: S. cerevisiae sgs1 mgt1 strain, at 50.0 µM, hits give high values
# In short: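 Inhibition of yeast growth, normalised to vehicle-treated controls, is reported for a strain bearing genetic alterations in DNA damage repair.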
# [4] = NCI Yeast Anticancer Drug Screen. Data for the cln2 rad14 strain (AID 165);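 further: 0% = growth equal to vehicle treated cultures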; conditions: S. cerevisiae cln2 rad14 strain, at 50.0 µM, hits give high values
# In short: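 cln2 rad14 yeast strain; compound exposure; growth inhibition read vs vehicle controls.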
# [5] = NCI Yeast Anticancer Drug Screen. Data for the bub3 strain (AID 167); conditions: S. cerevisiae bub3 mutant strain, at 50.0 µM, hits give high values
# In short: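 Mutant yeast screening strain plus compound; vehicle-treated cultures serve as the 0% inhibition reference.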
# [6] = NCI Yeast Anticancer Drug Screen. Data for the mlh1 rad18 strain (AID 175); conditions: S. cerevisiae mlh1 rad18 strain growth inhibition; at 50.0 µM; hits give high values
# In short: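 Yeast w/ defined DNA-repair lesions; compound exposure; growth vs vehicle controls → % inhibition.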
SMILES,growth inhibition [1],growth inhibition [2],growth inhibition [3],growth inhibition [4],growth inhibition [5],growth inhibition [6]
CC(C)C(NC(=O)C(Cc1ccc(O)cc1)NC(=O)OCc1ccccc1)C(=O)O (stereo not drawn) (Cbz-Tyr-Val-OH; configuration not given here),10.2%,-3.25%,-3.85%,-29.6%,-3.15%,1.8%
O=C1c2ccccc2C(C2c3ccccc3C(=O)c3cc(Br)ccc32)c2ccc(Br)cc21 (stereo unspecified),4.25%,-35.1%,-9.5%,-48.9%,-14.1%,-18.2%
CN(C)C(=S)OCC(C)(C)C,-1.45%,-14.8%,-18.3%,-35.3%,3.4%,-23.6%
CCCC(=O)Nc1cc([N+](=O)[O-])c([N+](=O)[O-])cc1OC,-3.7%,-2.55%,0%,1.65%,13.8%,-3%
O=C(/C=C/c1ccc(OCc2ccccc2)c(OCc2ccccc2)c1)OCc1ccccc1,-12%,-9.65%,-5.15%,-33.9%,-3.45%,-34.8%
COc1ncnc2c(NC3OC(CO)C(O)C3O)ncnc12 (stereo unspecified),7.2%,-6.5%,-5.4%,12.4%,-9.2%,-9.3%
CN(C)c1nc(OC2C(C(O)CO)OC3OC(C)(C)OC32)nc(N(C)C)n1 (stereo unspecified),31.1%,-11.7%,6.15%,18%,-1.05%,-0.65%
CC(C)(C)c1ccc(OC(=O)NCCCCCCNC(=O)Oc2ccc(C(C)(C)C)cc2)cc1,-5.65%,23.9%,4.8%,92.3% (active),-2.85%,-8.5%
CNC(=O)n1cnc(N)n1 (tested in a mixture with another compound),-13.2%,8.2%,16.7%,-25.3%,-10.9%,13%
CC(=O)c1ccc(N2CCCCC2)cc1,-7.8%,-12.2%,4.55%,-3.1%,40%,-14.4%
O=P1(C(c2ccccc2)c2ccccc2)OC2CC(Cl)CC(C2)O1 (stereo unspecified),4.9%,-1.85%,-6.9%,-46.8%,0.25%,-11.9%
CC(C)(Oc1ccccc1)C(=O)Sc1c(-c2ccccc2)c(=O)n(-c2ccccc2)c(=S)n1-c1ccccc1,13.2%,-14.8%,-15.3%,-5.4%,-13.2%,-6.95%
C/C(=N\NC(=O)CC(=O)N(C(=O)c1ccc(Cl)cc1)c1ccc(C)cc1)c1ccccc1O,-2.05%,-26%,-10.2%,5.9%,-1.3%,-29.6%
COC(=O)c1c(C)cc(OC)c(C/C=C(\C)CCCc2coc(C=C(C)C)c2)c1OC,21%,6.55%,19%,11.9%,12.4%,25%
O=C(NCCCl)NC(Cc1ccccc1)Cc1ccccc1,6.65%,10.7%,15%,53.7%,2.1%,31.4%
C1CCN(c2nn[nH]n2)CC1,4.05%,-2%,3.75%,-10.3%,12.4%,0.4%
COC(=O)c1ccccc1NC(OC)c1cccc([N+](=O)[O-])c1 (stereo unspecified),18.6%,13.4%,12.1%,17.7%,12.6%,5.55%
OCC1OCOC1C1OCOC1CO (stereo unspecified),0.55%,4.35%,3.95%,2.9%,-2.55%,-3.45%
NC(Cc1cnc[nH]1)C(=O)NC(Cc1ccc(O)cc1)C(=O)O (stereo not drawn) (H-His-Tyr-OH; configuration not given here),7.6%,-23%,7.2%,16.6%,9.85%,22%
N#CCc1nc(-c2cc3ccccc3oc2=O)cs1,31.4%,16.3%,-12.4%,3.7%,0.75%,-57%
CC(C)C(Br)CCC1=CCC(Br)(Br)C1 (stereo unspecified),79.1% (active),82.2% (active),88.5% (active),86.2% (active),84.7% (active),90.3% (active)

SMILES,growth inhibition [1],growth inhibition [2],growth inhibition [3],growth inhibition [4],growth inhibition [5],growth inhibition [6]
CCOC(=O)C(=CN1CCCCCC1)C(=O)OCC,19.8%,13.2%,13.2%,6.1%,-0.25%,32.5%
COc1cc([N+](=O)[O-])cc(C(C)=O)c1O,17.9%,37.2%,31.5%,2.45%,15.1%,38.5%
OC1(c2ccccc2)CCN(C/C=C/c2ccccc2Cl)CC1,66.1%,53.9%,70.1% (active),77.1% (active),57.6%,85.8% (active)
CC(C)C(CC1CCCCC1)C(C)O (stereo unspecified),-7.65%,-0.45%,-14.6%,-14.4%,-9.35%,-17.6%
Cn1c(=O)c2c(-c3ccccc3)onc2n(C)c1=O,16.3%,12.8%,22.4%,33.7%,2.8%,44.8%
N#CC1(Cc2ccccc2)c2ccccc2-c2ccccc21,34.2%,27.8%,28.8%,1.85%,24.9%,45%
COc1ccccc1NC(=O)CC(=O)NN,-0.25%,2.15%,-3.9%,-25.1%,-1.8%,0.7%
CN(C)C(=O)C1C2CC3OC(=O)C1C3C2 (stereo unspecified),15.8%,-5.4%,6.2%,-41.3%,-1.65%,-0.6%
CCC(C)NC(=O)/C(=C\c1ccccc1O)NC(=O)c1ccccc1 (stereo unspecified),-30.1%,-35.6%,-2.25%,-5.65%,-4.3%,-4.45%
CCOC(=O)CCCCCCC(=O)OCC,19.1%,5.35%,5.05%,1.95%,1.1%,23.4%
CCOc1cc(C)c2cccc(C)c2n1,17.1%,-0.35%,-13.6%,6.25%,2%,13.8%
C(=NCCN=Cc1ccccc1)c1ccccc1,-10.7%,-6.9%,-21.8%,3.25%,-11.7%,-8.9%
CC(=O)c1cccc(NC(=O)C(=O)C(C2OC(=O)c3ccccc32)[N+](=O)[O-])c1 (stereo unspecified),5.45%,11.6%,17.6%,11.4%,3.2%,8.5%
CCCCCC(=O)C#Cc1ccccc1,24.1%,11.1%,11.7%,-7.25%,-4.9%,20.4%
CCCc1ccccc1[N+](=O)[O-],0.25%,-14.9%,-10.5%,-4.35%,8.7%,-7.1%
O=C1c2ccccc2C(=O)c2c1cc1c(c2O)OCO1,23.4%,13.4%,20.1%,-10.2%,-38%,46.9%
COc1ccc(C)cc1N,19.2%,-5.3%,-1.15%,24.4%,-3.2%,24.4%
CC12CCC(=O)OC1(C)OC(=O)CC2 (stereo unspecified),10.4%,17.1%,2.85%,-5.75%,7.7%,-7.7%
Cc1nnc(N/N=C/c2ccccc2)n1/N=C\c1ccccc1,8.05%,17.1%,-5.8%,10.2%,4.85%,-25.4%
CC1=C(/C=C/C(C)=C\c2cc(C)cc(=O)o2)C(C)(C)CCC1,23.1%,-1.5%,8.7%,-26.6%,5.75%,16.9%
